# In PubChem BioAssay AID743145 (Broad Institute, 2013):
# Entries with a potency or affinity are not part of this list. Unmarked numbers belong to inactive results. The rule behind the calls is not given here.
# Test: COV434 cell viability loss – plate reader, dry powder, SA7, cytotoxicity control for PAX8 inhibitor project, dose response (AID 743145)
# Conditions: series mostly up to 35 µM; activity change, negative = cytotoxicity: at the top concentration
row,Compound,"activity change, negative = cytotoxicity"
1,COc1cccc(-c2ccc([C@H]3[C@@H](CO)N(C(=O)Cc4ccccc4)[C@H]3C#N)cc2)c1,-16.2%
2,C[C@H](CO)N1C[C@H](C)[C@H](CN(C)C(=O)Nc2ccc(-c3cccs3)cc2)OCc2cnnn2CCCC1=O,3.45%
3,O=C(CN1C(=O)c2ccccc2S1(=O)=O)c1ccc(Cl)cc1Cl,8.31% [at 50 µM]
4,O=C(NCCc1ccccc1)c1ccc2c(c1)OCCCO2,-23.6% [at 50 µM]
5,C[C@H]1CN([C@@H](C)CO)C(=O)CCCn2nncc2CO[C@@H]1CN(C)C(=O)Nc1ccc(-c2cccs2)cc1,0.845%
6,COC(=O)[C@@]1(CCS(=O)(=O)c2ccccc2)N=C(c2ccc(OCCCO)cc2)O[C@H]1c1ccccc1,-28.9% [at 50 µM]
7,COc1ccc(S(=O)(=O)Nc2ccc3c(c2)CC(=O)N([C@@H](C)CO)C[C@@H](C)[C@@H](CN(C)Cc2ccc(-c4ccccc4)cc2)O3)cc1,-5.13%
8,Cc1ccccc1OCC(=O)Nc1cccc(C(=O)O)c1,7.84% [at 50 µM]
9,C[C@H]1CN([C@@H](C)CO)C(=O)Cc2cc(NC(=O)NC3CCCCC3)ccc2O[C@@H]1CN(C)Cc1ccc(-c2ccccc2)cc1,22.3%
10,COc1cccc(C#Cc2ccc([C@H]3[C@@H](C#N)N(C(=O)c4ccccn4)[C@@H]3CO)cc2)c1,-14.5%
11,COc1ccc(S(=O)(=O)Nc2ccc3c(c2)CC(=O)N([C@@H](C)CO)C[C@H](C)[C@@H](CN(C)Cc2ccc(C(F)(F)F)cc2)O3)cc1,-2.58%
12,COc1ccc(S(=O)(=O)N2CCCCN3[C@H](CO)[C@H](c4ccc(C#CC(C)C)cc4)[C@H]3C2)cc1,17.6%
13,COc1cccc(C#Cc2ccc([C@@H]3[C@@H](C#N)N(C(=O)C4CCCC4)[C@@H]3CO)cc2)c1,-18%
14,C[C@H](CO)N1C[C@H](C)[C@@H](CN(C)S(=O)(=O)c2ccc(-c3ccccc3)cc2)OCc2cn(nn2)CCCC1=O,5.76%
15,CCc1cnc(N2[C@@H](C#N)[C@@H](c3ccc(C#CC(C)C)cc3)[C@@H]2CO)s1,5.79%
16,C[C@@H]1CN([C@H](C)CO)C(=O)CCCn2cc(nn2)CO[C@H]1CN(C)C(=O)Nc1ccc(-c2cccs2)cc1,3.8%
17,O=C1/C(=C/c2cccc(Br)c2)SC(=S)N1CCC(=O)N(CCO)c1ccccc1,-46.1% [at 50 µM]
18,N#C[C@@H]1[C@@H](c2ccc(-c3ccccc3F)cc2)[C@@H](CO)N1C(=O)C1CCC1,-6.05%
19,C[C@H](CO)N1C[C@H](C)[C@@H](CN(C)Cc2ccc(-c3ccccc3)cc2)Oc2ccc(NC(=O)C3CC3)cc2CC1=O,23.2%
20,N#C[C@H]1[C@@H](c2ccc(C#CC3CCCCC3)cc2)[C@@H](CO)N1S(=O)(=O)c1ccccc1,-24.8%
21,CC(=O)N1CCOc2ccc(S(=O)(=O)N3CCN(c4cccc(C(F)(F)F)c4)CC3)cc21,-13.7% [at 50 µM]
22,C[C@@H]1CN([C@@H](C)CO)S(=O)(=O)c2ccc(C#C[C@@H](C)O)cc2O[C@H]1CN(C)Cc1ccc(-c2ccccc2)cc1,-5.91%
23,O=C1/C(=C/c2ccccc2)SC(=S)N1CC(=O)N1CCCCC1c1cccnc1 (stereo unspecified),-3.46% [at 50 µM]
24,O=C(CN1C(=O)c2ccccc2S1(=O)=O)c1ccccc1Cl,-6.49% [at 50 µM]
25,O=C(CCS(=O)(=O)c1ccccc1)Nc1nc2ccc(F)cc2s1,7.63% [at 50 µM]
26,COc1cccc(C#Cc2ccc([C@@H]3[C@@H](C#N)N(C(=O)C4CCCCC4)[C@H]3CO)cc2)c1,-26.6%
